Experiments:
Test in all cases: DAPPL (digital affinity profiling via proximity ligation, sequencing); 10 mM Tris-HCl pH 7.5, 50 mM NaCl, 1 mM DTT, 4% glycerol, room temperature, 30 min; GST-TFs on glutathione beads, 16-mer random dsDNA library, 0.1% formaldehyde crosslink after washing; high values mean tight binding
Settings in all cases: protein: recombinant; tags: N-terminal GST; dsDNA, one strand shown
ERF = target: T1, ERF (Homo sapiens, UniProt P50548 1-548)
T1 sequence: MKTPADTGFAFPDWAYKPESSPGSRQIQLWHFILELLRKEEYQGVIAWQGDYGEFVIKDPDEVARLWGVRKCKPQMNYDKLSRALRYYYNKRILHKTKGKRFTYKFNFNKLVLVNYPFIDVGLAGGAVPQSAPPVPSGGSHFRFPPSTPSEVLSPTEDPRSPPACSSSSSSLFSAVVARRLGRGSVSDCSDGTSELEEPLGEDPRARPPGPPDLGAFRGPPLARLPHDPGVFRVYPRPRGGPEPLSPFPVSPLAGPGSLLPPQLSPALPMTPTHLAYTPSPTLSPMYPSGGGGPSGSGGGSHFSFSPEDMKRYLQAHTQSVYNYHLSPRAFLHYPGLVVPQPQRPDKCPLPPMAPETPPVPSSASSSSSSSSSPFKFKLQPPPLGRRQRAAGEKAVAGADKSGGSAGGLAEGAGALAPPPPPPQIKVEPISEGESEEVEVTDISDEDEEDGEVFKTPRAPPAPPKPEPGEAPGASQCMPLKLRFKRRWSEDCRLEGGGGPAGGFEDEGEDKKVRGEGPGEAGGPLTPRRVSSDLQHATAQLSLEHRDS
Outline: (§1)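 Binding signal is given per hexamer as its read frequency for a factor divided by its frequency in the tag-only sample. GST-fused human transcription factors were expressed in yeast, captured on glutathione beads, barcoded with DNA and pooled with that sample, then incubated with 200 nmole of a 16-mer random double-stranded DNA library in Tris/NaCl/DTT/glycerol buffer for 30 min at room temperature. The pools were then washed, crosslinked, proximity-ligated, amplified by PCR and sequenced on an Illumina NextSeq500.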

ETV3L = target: T2, ETV3L (Homo sapiens, UniProt Q6ZN32 1-361)
T2 sequence: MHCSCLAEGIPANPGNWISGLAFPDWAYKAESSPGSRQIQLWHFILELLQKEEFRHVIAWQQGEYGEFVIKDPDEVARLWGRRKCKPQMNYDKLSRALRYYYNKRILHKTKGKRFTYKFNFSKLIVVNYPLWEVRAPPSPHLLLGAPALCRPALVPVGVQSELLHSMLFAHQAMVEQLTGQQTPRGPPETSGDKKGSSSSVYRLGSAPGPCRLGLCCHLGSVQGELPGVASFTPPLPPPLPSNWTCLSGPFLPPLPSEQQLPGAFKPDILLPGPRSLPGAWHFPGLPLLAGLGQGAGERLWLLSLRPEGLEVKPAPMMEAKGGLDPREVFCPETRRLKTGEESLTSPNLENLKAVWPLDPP
Outline: as §1

ETS2 = target: T3, ETS2 (Homo sapiens, UniProt P15036 1-469)
T3 sequence: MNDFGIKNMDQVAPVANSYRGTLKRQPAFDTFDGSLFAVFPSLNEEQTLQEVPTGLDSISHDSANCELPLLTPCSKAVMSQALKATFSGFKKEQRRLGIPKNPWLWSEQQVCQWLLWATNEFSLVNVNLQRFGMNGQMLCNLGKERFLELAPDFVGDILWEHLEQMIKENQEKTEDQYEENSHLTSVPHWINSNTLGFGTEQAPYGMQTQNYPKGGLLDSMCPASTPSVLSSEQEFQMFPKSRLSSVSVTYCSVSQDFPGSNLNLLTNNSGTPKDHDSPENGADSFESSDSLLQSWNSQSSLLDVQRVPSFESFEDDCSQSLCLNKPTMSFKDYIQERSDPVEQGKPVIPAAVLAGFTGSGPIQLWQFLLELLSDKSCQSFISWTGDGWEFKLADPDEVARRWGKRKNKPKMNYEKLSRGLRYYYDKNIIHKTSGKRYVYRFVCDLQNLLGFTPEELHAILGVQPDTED
Outline: as §1

SPDEF = target: T4, SPDEF (Homo sapiens, UniProt O95238 1-335)
T4 sequence: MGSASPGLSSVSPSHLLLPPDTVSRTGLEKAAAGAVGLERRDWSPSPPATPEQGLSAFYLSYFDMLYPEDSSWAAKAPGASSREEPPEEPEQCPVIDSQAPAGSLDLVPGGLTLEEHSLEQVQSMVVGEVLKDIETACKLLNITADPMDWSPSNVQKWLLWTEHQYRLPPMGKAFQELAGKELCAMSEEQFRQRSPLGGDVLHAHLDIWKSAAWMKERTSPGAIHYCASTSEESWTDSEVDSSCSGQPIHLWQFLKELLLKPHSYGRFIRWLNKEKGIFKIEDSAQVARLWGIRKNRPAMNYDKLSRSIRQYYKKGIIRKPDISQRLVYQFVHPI
Outline: as §1

ETV7 = target: T5, ETV7 (Homo sapiens, UniProt Q9Y603 1-341)
T5 sequence: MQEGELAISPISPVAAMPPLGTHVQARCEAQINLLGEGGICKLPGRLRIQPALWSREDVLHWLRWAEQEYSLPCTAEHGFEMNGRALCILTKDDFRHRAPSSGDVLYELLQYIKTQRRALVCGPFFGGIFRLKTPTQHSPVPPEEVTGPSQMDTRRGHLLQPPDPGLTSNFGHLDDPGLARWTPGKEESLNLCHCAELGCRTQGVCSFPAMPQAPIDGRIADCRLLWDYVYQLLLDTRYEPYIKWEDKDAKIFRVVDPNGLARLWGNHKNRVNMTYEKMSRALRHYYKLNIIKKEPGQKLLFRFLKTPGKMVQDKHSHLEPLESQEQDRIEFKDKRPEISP
Outline: as §1

ELF5 = target: T6, ELF5 (Homo sapiens, UniProt Q9UKW6-2 1-255)
T6 sequence: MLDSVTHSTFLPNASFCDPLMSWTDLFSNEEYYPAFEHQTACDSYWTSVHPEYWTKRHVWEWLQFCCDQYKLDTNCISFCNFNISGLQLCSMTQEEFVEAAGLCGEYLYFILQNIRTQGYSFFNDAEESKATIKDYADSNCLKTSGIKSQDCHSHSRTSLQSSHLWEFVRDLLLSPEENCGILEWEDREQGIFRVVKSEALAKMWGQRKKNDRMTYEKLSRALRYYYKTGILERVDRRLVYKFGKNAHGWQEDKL
Outline: as §1

ETV3 = target: T7, ETV3 (Homo sapiens, UniProt P41162-2 1-143)
T7 sequence: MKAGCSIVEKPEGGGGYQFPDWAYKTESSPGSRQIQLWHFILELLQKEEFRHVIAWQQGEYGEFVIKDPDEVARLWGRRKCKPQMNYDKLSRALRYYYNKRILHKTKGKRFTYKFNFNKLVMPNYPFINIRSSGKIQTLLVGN
Outline: as §1

ETV6 = ETV6 (Homo sapiens, UniProt P41212 1-452)
Sequence of ETV6 (P41212 whole entry): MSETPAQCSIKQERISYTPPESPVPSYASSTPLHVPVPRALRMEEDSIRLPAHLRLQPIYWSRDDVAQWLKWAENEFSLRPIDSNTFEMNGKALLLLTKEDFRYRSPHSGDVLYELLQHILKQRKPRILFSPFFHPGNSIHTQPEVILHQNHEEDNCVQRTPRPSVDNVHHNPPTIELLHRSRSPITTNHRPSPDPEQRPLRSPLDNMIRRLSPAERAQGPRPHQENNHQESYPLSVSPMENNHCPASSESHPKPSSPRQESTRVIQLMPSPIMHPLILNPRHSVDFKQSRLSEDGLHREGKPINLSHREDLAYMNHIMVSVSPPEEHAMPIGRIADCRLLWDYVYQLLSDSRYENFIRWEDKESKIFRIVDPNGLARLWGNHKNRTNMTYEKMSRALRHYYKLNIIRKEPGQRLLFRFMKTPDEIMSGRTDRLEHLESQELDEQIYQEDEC
Outline: as §1

Sequence: TCCCTG
- binding signal (ERF): 1.29 fold enrichment (6-mer frequency, TF over GST control)
- binding signal (ETV3L): 1.28 fold enrichment (6-mer frequency, TF over GST control)
- binding signal (ETS2): 1.21 fold enrichment (6-mer frequency, TF over GST control)
- binding signal (SPDEF): 1.19 fold enrichment (6-mer frequency, TF over GST control)
- binding signal (ETV7): 1.23 fold enrichment (6-mer frequency, TF over GST control)
- binding signal (ELF5): 1.38 fold enrichment (6-mer frequency, TF over GST control)
- binding signal (ETV3): 1.26 fold enrichment (6-mer frequency, TF over GST control)
- binding signal (ETV6): 1.31 fold enrichment (6-mer frequency, TF over GST control)

Sequence: ACTCTA
- binding signal (ERF): 1.56 fold enrichment (6-mer frequency, TF over GST control)
- binding signal (ETV3L): 1.39 fold enrichment (6-mer frequency, TF over GST control)
- binding signal (ETS2): 1.39 fold enrichment (6-mer frequency, TF over GST control)
- binding signal (SPDEF): 1.38 fold enrichment (6-mer frequency, TF over GST control)
- binding signal (ETV7): 1.34 fold enrichment (6-mer frequency, TF over GST control)
- binding signal (ELF5): 1.41 fold enrichment (6-mer frequency, TF over GST control)
- binding signal (ETV3): 1.48 fold enrichment (6-mer frequency, TF over GST control)
- binding signal (ETV6): 1.33 fold enrichment (6-mer frequency, TF over GST control)

Sequence: CTTACG
- binding signal (ERF): 1.09 fold enrichment (6-mer frequency, TF over GST control)
- binding signal (ETV3L): 1.05 fold enrichment (6-mer frequency, TF over GST control)
- binding signal (ETS2): 1.13 fold enrichment (6-mer frequency, TF over GST control)
- binding signal (SPDEF): 1.1 fold enrichment (6-mer frequency, TF over GST control)
- binding signal (ETV7): 1.1 fold enrichment (6-mer frequency, TF over GST control)
- binding signal (ELF5): 1.15 fold enrichment (6-mer frequency, TF over GST control)
- binding signal (ETV3): 1.15 fold enrichment (6-mer frequency, TF over GST control)
- binding signal (ETV6): 1 fold enrichment (6-mer frequency, TF over GST control)

Sequence: CTGCCC
- binding signal (ERF): 1.16 fold enrichment (6-mer frequency, TF over GST control)
- binding signal (ETV3L): 1.22 fold enrichment (6-mer frequency, TF over GST control)
- binding signal (ETS2): 1.21 fold enrichment (6-mer frequency, TF over GST control)
- binding signal (SPDEF): 1.23 fold enrichment (6-mer frequency, TF over GST control)
- binding signal (ETV7): 1.15 fold enrichment (6-mer frequency, TF over GST control)
- binding signal (ELF5): 1.19 fold enrichment (6-mer frequency, TF over GST control)
- binding signal (ETV3): 1.37 fold enrichment (6-mer frequency, TF over GST control)
- binding signal (ETV6): 1.16 fold enrichment (6-mer frequency, TF over GST control)

Sequence: TGTCCT
- binding signal (ERF): 1.5 fold enrichment (6-mer frequency, TF over GST control)
- binding signal (ETV3L): 1.58 fold enrichment (6-mer frequency, TF over GST control)
- binding signal (ETS2): 1.47 fold enrichment (6-mer frequency, TF over GST control)
- binding signal (SPDEF): 1.79 fold enrichment (6-mer frequency, TF over GST control)
- binding signal (ETV7): 1.4 fold enrichment (6-mer frequency, TF over GST control)
- binding signal (ELF5): 1.7 fold enrichment (6-mer frequency, TF over GST control)
- binding signal (ETV3): 1.47 fold enrichment (6-mer frequency, TF over GST control)
- binding signal (ETV6): 1.25 fold enrichment (6-mer frequency, TF over GST control)

Sequence: ACTCCA
- binding signal (ERF): 1.26 fold enrichment (6-mer frequency, TF over GST control)
- binding signal (ETV3L): 1.11 fold enrichment (6-mer frequency, TF over GST control)
- binding signal (ETS2): 1.28 fold enrichment (6-mer frequency, TF over GST control)
- binding signal (SPDEF): 1.16 fold enrichment (6-mer frequency, TF over GST control)
- binding signal (ETV7): 1.18 fold enrichment (6-mer frequency, TF over GST control)
- binding signal (ELF5): 1.14 fold enrichment (6-mer frequency, TF over GST control)
- binding signal (ETV3): 1.17 fold enrichment (6-mer frequency, TF over GST control)
- binding signal (ETV6): 1.13 fold enrichment (6-mer frequency, TF over GST control)

Reference: article PMC7862700, “An all-to-all approach to the identification of sequence-specific readers for epigenetic DNA modifications on cytosine”
